Where “and” joins values, the source holds several entries; their conditions need not be identical. Equal entries are not always repeated. Results filed as inconclusive are left out. Some structures have more than one record in an assay (separate samples or runs), and their calls can disagree. Calls of active or inactive are those of the source. The calls were made as follows, unless noted: active = hit-call score of the fitted dose curve at least 0.9, where 1 is the maximum; inactive = score below 0.9.
How the values were obtained:
[1] = read-out: E-selectin (Homo sapiens) (UniProt P16581); assay: BSK_SAg_Eselectin: BioMAP Diversity Plus: SAg Assay for Eselectin Biomarker Activity (AID 2283091); settings: primary human HUVEC with PBMC; actives raise or lower the signal
Procedure, shortened: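 HUVEC co-cultured with PBMC, compound dosed then read at 24 h; E-selectin measured by ELISA. Activity fitted bidirectionally against DMSO as negative control and baseline.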

[2] = read-out: Monokine induced gamma interferon (MIG), CXCL9 (gene 4283); assay: BSK_SAg_MIG: BioMAP Diversity Plus: SAg Assay for Monokine induced gamma interferon (MIG) Biomarker Activity (AID 2283092); settings: primary human HUVEC with PBMC; actives raise or lower the signal
Procedure, shortened: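 HUVEC plus human PBMC co-culture, chemicals dosed and MIG (CXCL9) quantified by ELISA at 24 h. Bidirectional curve fitting against DMSO as negative control and baseline, so both gain and loss of signal count as activity.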

[3] = BSK_SAg_PBMCCytotoxicity: PBMC Cytotoxicity Assessment in the BioMAP Diversity Plus: SAg Assay (AID 2283093); settings: primary human HUVEC with PBMC;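 also: PBMC viability measured as Alamar Blue reduction fluorescence at 546/580 nm; fitted both ways against DMSO so a hit may be loss or gain of signal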;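 as to AC50: PBMC superantigen activated with SEB plus TSST-1 one hour after compound addition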
Procedure, shortened: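 HUVEC/PBMC co-culture; PBMC exposed to chemical 1 h before SEB and TSST-1 activation (20 ng/mL each), incubated 90 h, then Alamar Blue 6 h, fluorescence 546/580 nm. Bidirectional fit versus DMSO baseline.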

[4] = read-out: Interleukin-8 (IL8), CXCL8 (gene 3576); assay: BSK_SAg_IL8: BioMAP Diversity Plus: SAg Assay for Interleukin-8 (IL8) Biomarker Activity (AID 2283094); settings: primary human HUVEC with PBMC; actives raise or lower the signal
Procedure, shortened: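 ELISA read-out of IL-8 in a primary human vascular co-culture (umbilical vein endothelium plus PBMC), taken 24 h after compound addition. Values derive from bidirectional fits against DMSO negative controls.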

[5] = BSK_SAg_Proliferation: Cell Proliferation Assessment in the BioMAP Diversity Plus: SAg Assay (AID 2283095); settings: primary human HUVEC with PBMC;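 also: relative cell number as total protein by SRB absorbance in sub-confluent culture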
Procedure, shortened: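 Cells (endothelium plus PBMC, human primary) were dosed with chemical, cultured 96 h, fixed in 10% TCA and stained with 0.1% SRB. Absorbance at 560 nm gave relative protein, fitted bidirectionally relative to DMSO.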

[6] = BSK_SAg_SRB: Viability Assessment in the BioMAP Diversity Plus: SAg Assay (AID 2283096); settings: primary human HUVEC with PBMC;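 also: cells read one day after compound addition; hits may be either gain or loss of signal compared with DMSO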
Procedure, shortened: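 Human umbilical vein endothelial cells co-cultured with PBMC, read 24 h after compound dosing. Total protein measured by sulforhodamine B staining (0.1% SRB after 10% TCA fixation, absorbance 560 nm); bidirectional fit versus DMSO baseline.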

[7] = target: Cytochrome P450 2C19 (Homo sapiens) (UniProt P33261); assay: NVS_ADME_hCYP2C19: NovaScreen (NVS) CYP450-related Enzyme Activity (ADME) Assay for human CYP2C19 (AID 2283113; active = hit-call score of the fitted dose curve at least 0.9, where 1 is the maximum;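 as to AC50: potency for inhibition seen as loss of fluorescent signal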)
Procedure, shortened: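 Cell-free assay of recombinant human CYP2C19 expressed in insect cells, with a fluorogenic substrate; fluorescence intensity read 1 hour after dosing. Loss of signal relative to acetonitrile negative control indicates inhibition. Primary screen at 10 uM in duplicate, then concentration series.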

[8] = target: human CYP2B6, CYP2B6 (gene 1555) (UniProt P20813); assay: NVS_ADME_hCYP2B6: NovaScreen (NVS) CYP450-related Enzyme Activity (ADME) Assay for human CYP2B6 (AID 2283101; active = hit-call score of the fitted dose curve at least 0.9, where 1 is the maximum)
Procedure, shortened: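 Recombinant human CYP2B6 with fluorogenic substrate, read by fluorescence intensity 1 h after dosing. Primary screen in duplicate at 10 uM, actives followed in concentration series; signal loss relative to acetonitrile control.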

[9] = target: rat CYP2A2, Cyp2a2 (gene 24895) (UniProt P15149); assay: NVS_ADME_rCYP2A2: NovaScreen (NVS) CYP450-related Enzyme Activity (ADME) Assay for rat CYP2A2 (AID 2283116; active = hit-call score of the fitted dose curve at least 0.9, where 1 is the maximum)
Chain of rat CYP2A2, Cyp2a2 (gene 24895) (P15149 whole entry, looked up): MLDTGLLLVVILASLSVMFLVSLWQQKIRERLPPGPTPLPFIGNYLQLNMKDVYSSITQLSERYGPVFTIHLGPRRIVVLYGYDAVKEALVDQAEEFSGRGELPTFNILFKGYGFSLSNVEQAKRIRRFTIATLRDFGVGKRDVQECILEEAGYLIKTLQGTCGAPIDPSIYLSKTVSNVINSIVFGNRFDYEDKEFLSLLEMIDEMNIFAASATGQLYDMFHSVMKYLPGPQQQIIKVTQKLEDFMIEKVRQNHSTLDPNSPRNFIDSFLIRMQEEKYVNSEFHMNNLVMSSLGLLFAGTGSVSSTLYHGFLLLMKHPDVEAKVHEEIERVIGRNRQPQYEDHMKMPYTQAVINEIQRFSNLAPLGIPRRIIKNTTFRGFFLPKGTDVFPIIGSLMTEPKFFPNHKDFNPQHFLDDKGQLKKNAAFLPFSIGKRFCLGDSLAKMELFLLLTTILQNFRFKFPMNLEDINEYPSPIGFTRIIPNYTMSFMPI
Procedure, shortened: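 Cell-free recombinant rat CYP2A2 activity with fluorogenic substrate, fluorescence read 0.2 h after dosing. Chemicals screened at 10 uM in duplicate, hits then run in concentration-response up to 20 uM; signal loss versus acetonitrile baseline.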

rat CYP2B1, gene 24300 = assay: NVS_ADME_rCYP2B1: NovaScreen (NVS) CYP450-related Enzyme Activity (ADME) Assay for rat CYP2B1 (AID 2283117; active = hit-call score of the fitted dose curve at least 0.9, where 1 is the maximum)
Procedure, shortened: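 Recombinant rat CYP2B1 with fluorogenic substrate, read at 0.75 h. Primary screen in duplicate at 10 uM; compounds meeting threshold (e.g., 30% inhibition) re-run in concentration-response up to 20 uM. Fitted against acetonitrile control.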

[10] = target: human CYP1A1, CYP1A1 (gene 1543) (UniProt P04798); assay: NVS_ADME_hCYP1A1: NovaScreen (NVS) CYP450-related Enzyme Activity (ADME) Assay for human CYP1A1 (AID 2283100; active = hit-call score of the fitted dose curve at least 0.9, where 1 is the maximum)
Chain of human CYP1A1, CYP1A1 (gene 1543) (P04798 whole entry, looked up): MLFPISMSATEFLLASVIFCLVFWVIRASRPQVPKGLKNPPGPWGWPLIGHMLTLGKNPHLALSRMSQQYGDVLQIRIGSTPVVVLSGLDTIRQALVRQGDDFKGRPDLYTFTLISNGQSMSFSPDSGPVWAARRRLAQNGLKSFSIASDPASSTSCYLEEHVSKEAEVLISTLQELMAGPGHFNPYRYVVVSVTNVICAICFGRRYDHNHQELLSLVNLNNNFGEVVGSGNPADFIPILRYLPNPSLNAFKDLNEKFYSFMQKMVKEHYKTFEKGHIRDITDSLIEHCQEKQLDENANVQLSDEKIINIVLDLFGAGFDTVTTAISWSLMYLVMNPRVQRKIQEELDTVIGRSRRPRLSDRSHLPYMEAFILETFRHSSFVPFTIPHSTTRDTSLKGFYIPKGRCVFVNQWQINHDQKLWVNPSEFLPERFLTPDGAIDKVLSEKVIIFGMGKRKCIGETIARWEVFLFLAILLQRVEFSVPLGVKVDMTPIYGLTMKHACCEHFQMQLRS
Procedure, shortened: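 Cell-free fluorescence assay of recombinant human CYP1A1 activity with a specific substrate, read 1 h after dosing. Compounds were screened in duplicate at 10 uM, then hits tested in concentration-response up to 20 uM; acetonitrile served as baseline.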

[11] = target: human CYP2D6, CYP2D6 (gene 1565) (UniProt P10635); assay: NVS_ADME_hCYP2D6: NovaScreen (NVS) CYP450-related Enzyme Activity (ADME) Assay for human CYP2D6 (AID 2283107; active = hit-call score of the fitted dose curve at least 0.9, where 1 is the maximum)
Chain of human CYP2D6, CYP2D6 (gene 1565) (P10635 whole entry, looked up): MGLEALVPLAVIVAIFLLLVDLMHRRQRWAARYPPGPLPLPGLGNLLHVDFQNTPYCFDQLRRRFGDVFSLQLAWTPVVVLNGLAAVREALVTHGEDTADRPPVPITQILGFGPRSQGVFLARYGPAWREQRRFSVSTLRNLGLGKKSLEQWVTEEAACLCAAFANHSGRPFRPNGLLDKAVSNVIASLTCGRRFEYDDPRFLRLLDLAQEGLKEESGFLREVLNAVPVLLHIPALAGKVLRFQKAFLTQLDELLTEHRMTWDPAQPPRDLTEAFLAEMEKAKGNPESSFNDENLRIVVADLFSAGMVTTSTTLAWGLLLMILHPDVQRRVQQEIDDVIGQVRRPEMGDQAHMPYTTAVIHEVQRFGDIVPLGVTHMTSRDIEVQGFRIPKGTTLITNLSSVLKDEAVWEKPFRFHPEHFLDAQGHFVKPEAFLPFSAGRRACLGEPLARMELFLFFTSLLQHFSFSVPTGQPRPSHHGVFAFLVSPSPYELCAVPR
Procedure, shortened: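 Cell-free assay using recombinant enzyme expressed in insect cells, with fluorescence-intensity readout of enzyme activity 1 hour after chemical dosing. Loss of signal versus acetonitrile negative control indicates inhibition. Primary screen ran in duplicate at 10 uM; actives were retested in concentration series.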

[12] = target: human CYP2C9, CYP2C9 (gene 1559) (UniProt P11712); assay: NVS_ADME_hCYP2C9: NovaScreen (NVS) CYP450-related Enzyme Activity (ADME) Assay for human CYP2C9 (AID 2283108; active = hit-call score of the fitted dose curve at least 0.9, where 1 is the maximum)
Chain of human CYP2C9, CYP2C9 (gene 1559) (P11712 whole entry, looked up): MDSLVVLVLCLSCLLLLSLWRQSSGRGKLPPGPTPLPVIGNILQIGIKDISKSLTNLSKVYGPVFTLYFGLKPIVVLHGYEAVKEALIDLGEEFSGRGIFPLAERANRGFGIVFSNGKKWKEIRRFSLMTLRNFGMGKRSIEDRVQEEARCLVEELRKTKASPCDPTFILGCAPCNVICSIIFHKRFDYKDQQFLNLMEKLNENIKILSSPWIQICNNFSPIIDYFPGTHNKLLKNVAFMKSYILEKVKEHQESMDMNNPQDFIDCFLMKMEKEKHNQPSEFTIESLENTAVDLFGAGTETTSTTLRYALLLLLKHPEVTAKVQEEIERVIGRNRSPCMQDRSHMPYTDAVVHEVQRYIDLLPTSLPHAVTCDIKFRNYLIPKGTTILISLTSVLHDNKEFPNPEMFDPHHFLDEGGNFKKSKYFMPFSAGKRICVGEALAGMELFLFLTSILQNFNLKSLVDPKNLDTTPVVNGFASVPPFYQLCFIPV
Procedure, shortened: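 Recombinant human CYP2C9 expressed in SF9 cells, fluorogenic substrate, fluorescence read 0.75 h after dosing. Chemicals first run in duplicate at 10 uM, with actives followed in concentration series; loss of signal versus acetonitrile baseline.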

[13] = target: human CYP1A2, CYP1A2 (gene 1544) (UniProt P05177); assay: NVS_ADME_hCYP1A2: NovaScreen (NVS) CYP450-related Enzyme Activity (ADME) Assay for human CYP1A2 (AID 2283102; active = hit-call score of the fitted dose curve at least 0.9, where 1 is the maximum;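 also: potency for inhibition since loss of fluorescence marks reduced CYP1A2 activity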)
Chain of human CYP1A2, CYP1A2 (gene 1544) (P05177 whole entry, looked up): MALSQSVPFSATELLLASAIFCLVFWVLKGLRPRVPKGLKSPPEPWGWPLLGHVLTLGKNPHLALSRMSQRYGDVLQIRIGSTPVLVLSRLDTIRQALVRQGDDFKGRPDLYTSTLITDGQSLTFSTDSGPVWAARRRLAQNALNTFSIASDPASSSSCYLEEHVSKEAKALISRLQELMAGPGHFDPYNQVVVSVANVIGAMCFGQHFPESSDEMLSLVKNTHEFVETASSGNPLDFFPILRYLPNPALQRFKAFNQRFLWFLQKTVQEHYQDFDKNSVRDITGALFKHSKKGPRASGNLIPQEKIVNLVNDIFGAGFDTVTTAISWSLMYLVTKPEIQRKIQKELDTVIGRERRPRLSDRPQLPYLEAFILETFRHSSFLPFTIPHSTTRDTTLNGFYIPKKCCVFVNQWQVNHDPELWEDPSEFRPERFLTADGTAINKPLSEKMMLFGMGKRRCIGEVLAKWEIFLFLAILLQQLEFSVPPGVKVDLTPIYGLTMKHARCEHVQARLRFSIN
Procedure, shortened: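 Cell-free recombinant human CYP1A2 expressed in insect cells, with fluorogenic substrate; fluorescence intensity read 0.5 h after dosing. Loss of signal relative to acetonitrile baseline scored. Primary screen in duplicate at 10 uM; actives retested in concentration series.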

[14] = target: human CYP19A1, CYP19A1 (gene 1588) (UniProt P11511); assay: NVS_ADME_hCYP19A1: NovaScreen (NVS) CYP450-related Enzyme Activity (ADME) Assay for human CYP19A1 (AID 2283098; active = hit-call score of the fitted dose curve at least 0.9, where 1 is the maximum;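 as to AC50: potency for inhibitors seen as loss of fluorescent enzyme signal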)
Chain of human CYP19A1, CYP19A1 (gene 1588) (P11511 whole entry, looked up): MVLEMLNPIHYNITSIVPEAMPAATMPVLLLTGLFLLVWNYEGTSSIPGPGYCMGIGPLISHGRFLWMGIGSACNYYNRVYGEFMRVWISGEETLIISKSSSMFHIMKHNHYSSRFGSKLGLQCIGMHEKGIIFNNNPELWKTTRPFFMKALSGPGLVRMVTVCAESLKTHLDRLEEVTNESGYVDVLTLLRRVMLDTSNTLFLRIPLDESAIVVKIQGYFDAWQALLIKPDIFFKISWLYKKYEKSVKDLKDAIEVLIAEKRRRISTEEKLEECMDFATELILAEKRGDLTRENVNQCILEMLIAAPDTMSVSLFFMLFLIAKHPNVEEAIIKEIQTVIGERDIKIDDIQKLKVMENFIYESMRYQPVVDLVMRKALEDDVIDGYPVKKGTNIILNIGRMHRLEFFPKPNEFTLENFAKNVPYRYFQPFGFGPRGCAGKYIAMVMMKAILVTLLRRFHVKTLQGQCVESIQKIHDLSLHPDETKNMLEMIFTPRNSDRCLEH
Procedure, shortened: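 Recombinant enzyme in a cell-free format, read 0.5 h after dosing by fluorescence from a fluorogenic substrate. Loss of signal was fitted against acetonitrile as baseline. Primary screen in duplicate at 10 uM, actives then tested in concentration series.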

[15] = target: human CYP4F12, CYP4F12 (gene 66002) (UniProt Q9HCS2); assay: NVS_ADME_hCYP4F12: NovaScreen (NVS) CYP450-related Enzyme Activity (ADME) Assay for human CYP4F12 (AID 2283111; active = hit-call score of the fitted dose curve at least 0.9, where 1 is the maximum)
Chain of human CYP4F12, CYP4F12 (gene 66002) (Q9HCS2 whole entry, looked up): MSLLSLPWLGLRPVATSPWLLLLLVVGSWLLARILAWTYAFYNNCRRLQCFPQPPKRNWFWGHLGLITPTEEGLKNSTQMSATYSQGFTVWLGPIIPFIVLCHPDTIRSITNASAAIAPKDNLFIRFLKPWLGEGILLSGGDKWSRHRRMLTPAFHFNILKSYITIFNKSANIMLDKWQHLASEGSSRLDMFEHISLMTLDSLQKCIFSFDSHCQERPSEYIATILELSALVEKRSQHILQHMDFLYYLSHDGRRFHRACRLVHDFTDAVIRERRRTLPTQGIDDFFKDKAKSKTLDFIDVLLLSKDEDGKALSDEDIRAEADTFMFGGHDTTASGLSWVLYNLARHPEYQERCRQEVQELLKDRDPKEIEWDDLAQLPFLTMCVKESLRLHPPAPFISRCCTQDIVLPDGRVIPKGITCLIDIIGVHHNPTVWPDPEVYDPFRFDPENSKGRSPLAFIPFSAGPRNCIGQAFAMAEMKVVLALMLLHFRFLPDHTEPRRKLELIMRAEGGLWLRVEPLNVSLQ
Procedure, shortened: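 Cell-free fluorescence assay of recombinant human CYP4F12 activity on a specific substrate, read 0.5 h after dosing. Primary screen in duplicate at 10 uM, then concentration series for actives; loss of signal fitted against acetonitrile negative control.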

[16] = target: Cytochrome P450 3A4 (Homo sapiens) (UniProt P08684); assay: NVS_ADME_hCYP3A4: NovaScreen (NVS) CYP450-related Enzyme Activity (ADME) Assay for human CYP3A4 (AID 2283110; active = hit-call score of the fitted dose curve at least 0.9, where 1 is the maximum)
Procedure, shortened: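 Cell-free recombinant enzyme expressed in insect cells; fluorescent substrate turnover read after 0.33 h, acetonitrile as negative control. Primary screen in duplicate at 10 uM, actives then tested in concentration series.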

[17] = target: human CYP2A6, CYP2A6 (gene 1548) (UniProt P11509); assay: NVS_ADME_hCYP2A6: NovaScreen (NVS) CYP450-related Enzyme Activity (ADME) Assay for human CYP2A6 (AID 2283099; active = hit-call score of the fitted dose curve at least 0.9, where 1 is the maximum)
Chain of human CYP2A6, CYP2A6 (gene 1548) (P11509 whole entry, looked up): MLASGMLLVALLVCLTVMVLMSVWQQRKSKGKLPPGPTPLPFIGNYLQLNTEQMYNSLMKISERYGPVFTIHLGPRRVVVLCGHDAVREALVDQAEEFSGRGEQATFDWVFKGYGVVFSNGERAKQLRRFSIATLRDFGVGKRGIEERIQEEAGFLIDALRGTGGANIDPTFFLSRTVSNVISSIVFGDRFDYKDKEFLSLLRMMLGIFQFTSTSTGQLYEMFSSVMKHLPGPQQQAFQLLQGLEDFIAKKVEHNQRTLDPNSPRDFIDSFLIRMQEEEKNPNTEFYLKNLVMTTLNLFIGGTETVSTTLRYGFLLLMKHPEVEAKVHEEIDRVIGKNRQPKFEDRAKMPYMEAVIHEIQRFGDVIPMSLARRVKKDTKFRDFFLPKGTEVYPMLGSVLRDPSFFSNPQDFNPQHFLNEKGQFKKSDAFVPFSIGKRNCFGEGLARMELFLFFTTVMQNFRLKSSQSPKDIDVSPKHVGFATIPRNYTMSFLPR
Procedure, shortened: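 Cell-free fluorescence readout of recombinant human CYP2A6 expressed in insect cells, read 0.5 h after dosing; loss of signal versus acetonitrile negative control. Primary screen in duplicate at 10 uM; actives re-run in concentration-response up to 20 uM.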

Measured: AC50

Chain of E-selectin (Homo sapiens) (P16581 whole entry, looked up): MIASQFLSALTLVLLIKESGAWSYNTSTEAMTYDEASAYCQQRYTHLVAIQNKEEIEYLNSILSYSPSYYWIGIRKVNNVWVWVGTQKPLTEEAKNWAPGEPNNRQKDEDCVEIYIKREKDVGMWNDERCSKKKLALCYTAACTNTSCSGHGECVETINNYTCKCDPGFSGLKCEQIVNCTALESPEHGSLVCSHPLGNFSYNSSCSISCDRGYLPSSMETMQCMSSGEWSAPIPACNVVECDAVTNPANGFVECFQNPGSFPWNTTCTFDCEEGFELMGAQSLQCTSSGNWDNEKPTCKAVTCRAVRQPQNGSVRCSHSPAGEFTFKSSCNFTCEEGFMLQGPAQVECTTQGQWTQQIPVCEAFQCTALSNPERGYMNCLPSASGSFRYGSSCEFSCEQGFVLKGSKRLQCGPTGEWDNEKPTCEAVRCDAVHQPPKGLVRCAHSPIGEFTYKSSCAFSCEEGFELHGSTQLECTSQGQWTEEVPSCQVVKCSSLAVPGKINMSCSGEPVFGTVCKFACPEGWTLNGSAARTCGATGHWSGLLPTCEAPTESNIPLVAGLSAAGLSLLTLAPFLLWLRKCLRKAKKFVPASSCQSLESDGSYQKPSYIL

CCOC(=O)C(O)(c1ccc(Cl)cc1)c1ccc(Cl)cc1
active: [1] 31.7 µM | [2] 39.3 µM | [3] 33.7 µM | [4] 32.9 µM | [5] 30.9 µM | [6] 32.3 µM | [7] 0.596 µM

ClC(Cl)=C(c1ccc(Cl)cc1)c1ccc(Cl)cc1
active: [1] 32.2 µM | [2] 36 µM | [3] 15.4 µM | [4] 34.6 µM | [5] 18.4 µM | [6] 32 µM
inactive: [8] | [7] | [9] | rat CYP2B1, gene 24300

CO/C=C(/C(=O)OC)c1ccccc1COc1cccc(C(F)(F)F)n1
inactive: [10] | [11]
active: [1] 6.75 µM | [2] 26.5 µM | [3] 1.17 µM | [4] 5.66 µM | [5] 4.57 µM | [6] 9.02 µM | [12] 6.85 µM | [7] 1 µM

CCNc1nc(NC(C)C)nc(SC)n1
inactive: [1] | [2] | [3] | [4] | [5] | [6]
active: [13] 4.92 µM | [7] 4.91 µM

CC(C)C(=O)OCC(C)(C)C(OC(=O)C(C)C)C(C)C (stereo not drawn)
active: [14] 11.6 µM | [15] 6.26 µM
inactive: [1] | [2] | [3] | [4] | [5] | [6]

Cc1cccc(C)c1N
inactive: [1] | [2] | [3] | [4] | [5] | [6] | [16]

CCSC(=O)N(CC)C1CCCCC1
inactive: [1] | [2] | [3] | [4] | [5] | [6]

Cc1ccc(O)c(C)c1
inactive: [1] | [2] | [3] | [4] | [5] | [6] | [15]

CC#Cc1cc(C)nc(Nc2ccccc2)n1
active: [5] 28.3 µM | [10] 0.617 µM | [13] 1.96 µM
inactive: [1] | [2] | [3] | [4] | [6]

Cc1cc(-c2ccc(N)c(C)c2)ccc1N
inactive: [1] | [2] | [3] | [4] | [6] | [14]
active: [5] 11.8 µM

C[C@]12CCC(=O)C=C1CC[C@@H]1[C@@H]2CC[C@]2(C)C(=O)CC[C@@H]12
inactive: [1] | [2] | [3] | [4] | [5]
active: [6] 20 µM | [14] 5.03 µM and 5.63 µM and 1.44 µM | [7] 10 µM and 6.19 µM and 5.77 µM | [9] 1.52 µM

Clc1ccc(C(c2ccccc2Cl)C(Cl)(Cl)Cl)cc1 (stereo not drawn)
active: [1] 24.7 µM | [2] 27.6 µM | [3] 8.98 µM | [4] 13.5 µM | [5] 6.64 µM | [6] 12.7 µM | [10] 5.21 µM

Cc1cccc([N+](=O)[O-])c1
inactive: [1] | [2] | [3] | [4] | [5] | [6] | [17]

O=C(N[C@H]1CN2CCC1CC2)c1cc2ccoc2cn1
inactive: [1] | [2] | [3] | [4] | [5] | [6]
active: [11] 2.09 µM

CC(C)(O)C(=O)Nc1ccc([N+](=O)[O-])c(C(F)(F)F)c1
active: [14] 6.99 µM and 5.59 µM | [13] 3.38 µM | [7] 3.49 µM
inactive: [2] | [3] | [4] | [5] | [6] | [14] | [12]

Source: PubChem BioAssay (EPA / NIEHS)
